Shown are actives, neighbours in structure and some others; about 1.7% of the full set was active somewhere.
GLP1R ag = activates the human GLP-1 receptor; P43220; HEK293 GLP-1R CRE-luciferase, luminescence, 4-6 h; cells express a hypersensitive GLP-1R form; Potency, µM (series often up to 45.6 µM), without a hit: at the highest dose activation, hits mostly activators; 0.007% of 380,000 active; AID 624172; further: % of control where 0% means no effect
HEK293 tox = cytotoxic in the GLP-1 receptor inverse agonist counter-screen | HEK293 cAMP-luciferase reporter cells, luminescence, 24 h | Potency, µM (titrated, usually from 38.3 µM), for the others: at the top dose activity change, negative = inhibition, usual class: inhibitors | 0.13% of 410,000 active | AID 624418;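 further: loss of luciferase light is scored as toxicity; on the % scale 0 is the no-effect control and ±100 the full control effect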
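To flag toxic compounds, the library was rerun on cells for 24 hr at 37 deg C and 5% CO2. Viability-linked luminescence was captured 12 min after adding luciferase detection reagent.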
RGS4 inhibitor = blocks human RGS4-accelerated GTP hydrolysis. Transcreener GDP fluorescence polarization, RGS4-accelerated GTP hydrolysis. Potency, µM (highest dose often 114 µM), without a hit: at the top dose activity change, negative = inhibition, actives largely listed as inhibitors. 0.039% of 390,000 active. AID 504845; further: on the % scale 0 is the no-effect control and ±100 the full control effect; nearly all actives have a fitted effect of over 75% in size
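MLSMR compounds (23 nl, pin-transferred) preincubated 10 min at room temperature with a 500nM (2x) first reagent, then RGS4 at 900nM (2x) plus Transcreener GDP mix added; fluorescence polarization (620/688 nm) read before and after 90 min at 30 °C.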
GLP-1R inv ag = acts as inverse agonist at human GLP-1 receptor; P43220; HEK293 GLP-1R CRE-luciferase, luminescence, 24 h; GLP-1R form is constitutively active; Potency, µM (highest dose often 38.3 µM), without a hit: top-dose activity change, negative = inhibition, actives largely listed as inhibitors; 1.6% of 410,000 active; AID 624417; further: on the % scale 0 is the no-effect control and ±100 the full control effect; nearly all actives have a fitted effect of over 55% in size
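Assay principle: reduced luminescence from a cAMP-responsive reporter in HEK293 cells co-expressing a constitutively active GLP-1R. Conditions: 24 hr compound incubation, 37 deg C, 5% CO2.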
PTHR1 ag = activates the human parathyroid hormone receptor PTHR1; Q03431; HEK293 GP2 PTHR1 cells, GloSensor cAMP luminescence, 1 h; Potency, µM (highest dose often 115 µM), inactives show at the highest dose activation, hits mostly activators; 0.075% of 410,000 active; AID 743266; further: nearly all actives have a fitted effect of over 55% in size
Target sequence (Q03431 whole entry, looked up): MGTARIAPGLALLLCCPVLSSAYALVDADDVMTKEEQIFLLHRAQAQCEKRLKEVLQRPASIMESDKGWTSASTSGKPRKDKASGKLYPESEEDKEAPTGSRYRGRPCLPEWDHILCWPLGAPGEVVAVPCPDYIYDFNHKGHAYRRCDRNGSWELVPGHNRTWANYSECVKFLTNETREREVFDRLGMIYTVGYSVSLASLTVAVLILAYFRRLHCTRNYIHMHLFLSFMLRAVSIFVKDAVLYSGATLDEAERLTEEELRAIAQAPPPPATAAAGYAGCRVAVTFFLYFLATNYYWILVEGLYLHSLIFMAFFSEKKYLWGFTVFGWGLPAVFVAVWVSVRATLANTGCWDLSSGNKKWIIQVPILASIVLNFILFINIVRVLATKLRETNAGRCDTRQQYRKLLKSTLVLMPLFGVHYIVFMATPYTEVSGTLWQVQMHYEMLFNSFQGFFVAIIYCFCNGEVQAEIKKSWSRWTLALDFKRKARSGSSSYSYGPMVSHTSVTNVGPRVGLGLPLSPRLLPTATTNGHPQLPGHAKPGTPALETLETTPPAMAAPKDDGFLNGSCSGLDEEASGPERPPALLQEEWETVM
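HEK-293-derived GP2 cells expressing PTHR1 and a GloSensor cAMP reporter, 3,000/well, plated overnight, given luciferin plus IBMX (each 0.5 mM as added) for 1 h at 37 °C, then compound for 1 h at 37 °C. Luminescence was read after 15 min at room temperature.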
* = called active by the depositor; ! = not active in a repeat; [ ] = another dose, or the depositor's remark. The call rests on the fitted dose curve; in most records, active means well fitted curve in the direction sought with a large enough effect; inconclusive means small, poorly fitted or top-dose-only effect, or another doubt; inactive means no such curve, though single readings can be large; an effect the other way counts as inactive or inconclusive. Potency means the concentration at half of the fitted maximal effect.

What do the screens show for `CCOc1ccc(C(C)=O)cc1COC(=O)CNC(=O)C12CC3CC(CC(C3)C1)C2`?
GLP1R ag: 20%; HEK293 tox: -5%; RGS4 inhibitor: 8%; GLP-1R inv ag: 3.5µM*; PTHR1 ag: -21%

How did Cc1sc(-n2cccc2)c(C(C)NC(=O)Nc2cccc(C(F)(F)F)c2)c1C (stereo not given) do in these assays?
HEK293 tox: -7%; RGS4 inhibitor: 5%; GLP-1R inv ag: 8.9µM*; PTHR1 ag: -46%

Results for Cc1ccc(Cn2ccsc2=NC(=O)COC(=O)c2ccc(NC(=O)CC#N)cc2)cc1 ?
GLP1R ag: 1%; HEK293 tox: 10%; RGS4 inhibitor: 0%; GLP-1R inv ag: -2%; PTHR1 ag: -31%

How did O=C1c2ccccc2-c2nnc(-c3ccc(F)cc3)cc21 do in these assays?
GLP1R ag: 11%; HEK293 tox: -6%; RGS4 inhibitor: -21%; GLP-1R inv ag: -9%; PTHR1 ag: -21%

What do the screens show for `Cn1cnnc1Sc1ccc(C(=O)OCC(=O)NC2CC2)cc1[N+](=O)[O-]`?
GLP1R ag: 8%; HEK293 tox: 6%; RGS4 inhibitor: -18%; GLP-1R inv ag: 3%; PTHR1 ag: 25%

How did COc1ccc(C(=O)CN2CCN(CCN3C(=O)c4cccc5cccc(c45)C3=O)CC2)cc1 do in these assays?
GLP1R ag: -1%; HEK293 tox: -16%; RGS4 inhibitor: -22%[11.4 µM]; GLP-1R inv ag: inconclusive; PTHR1 ag: -39%

What do the screens show for `C=CCC1(CC=C)CCCN1C(=O)c1cc(COc2ccc(F)c(F)c2)on1`?
GLP1R ag: 4%; HEK293 tox: 8%; RGS4 inhibitor: 24%[56.9 µM]; GLP-1R inv ag: 2.8µM*; PTHR1 ag: -69%

How did COc1ccc(CNC(=O)CCCN2C(=O)NC3(CCCC3)C2=O)cc1 do in these assays?
GLP1R ag: 5%; HEK293 tox: 4%; RGS4 inhibitor: 3%; GLP-1R inv ag: 2%; PTHR1 ag: inactive

How did CCN1CCN(c2ncc3c(n2)CCN(CC(C)C)C3)CC1 do in these assays?
HEK293 tox: -6%; RGS4 inhibitor: 17%; GLP-1R inv ag: -18%; PTHR1 ag: inactive

What do the screens show for `CCN(CC)CCNC(=O)c1ccc2c(c1NCCO)C(=O)c1ccccc1C2=O`?
GLP1R ag: -7%; HEK293 tox: 5µM*; RGS4 inhibitor: 21%; GLP-1R inv ag: inconclusive; PTHR1 ag: -27%

What do the screens show for `O=C(NCC1(c2ccccc2)CCCC1)c1ccc(Br)cc1`?
GLP1R ag: 1%; HEK293 tox: 26%; RGS4 inhibitor: 10%; GLP-1R inv ag: inconclusive; PTHR1 ag: inactive

What do the screens show for `CC(C)c1ccc(NC(=O)C(c2ccccc2)N(C)C(=O)CCc2c[nH]c3ccccc23)cc1` (stereo not given)?
GLP1R ag: -1%; HEK293 tox: -2%; RGS4 inhibitor: 1%; GLP-1R inv ag: 10µM*; PTHR1 ag: -3%

How did CCOc1ccccc1OCCN1CCC(Cc2ccccc2)CC1 do in these assays?
GLP1R ag: 10%; HEK293 tox: inconclusive; RGS4 inhibitor: -10%; GLP-1R inv ag: inconclusive; PTHR1 ag: -25%

Results for COc1cccc(OCC(O)CN2CCN(c3ccc(Cl)cc3)CC2)c1 (stereo not given) ?
GLP1R ag: -1%; HEK293 tox: 1%; RGS4 inhibitor: 23%; GLP-1R inv ag: 10µM*; PTHR1 ag: -13%

How did Cc1cccc(NC(=O)N2CCc3c(sc4c3CCCC4)C2c2ccc(F)cc2)c1 (stereo not given) do in these assays?
HEK293 tox: 0%; RGS4 inhibitor: -4%; GLP-1R inv ag: inconclusive; PTHR1 ag: inactive

What do the screens show for `O=C(Nc1ccc(Cl)c(S(=O)(=O)N2CCOCC2)c1)c1ccc2c(c1)OCCO2`?
GLP1R ag: 2%; HEK293 tox: -20%; RGS4 inhibitor: 7%; GLP-1R inv ag: -28%; PTHR1 ag: -32%

Screening results: PubChem BioAssay, National Center for Advancing Translational Sciences (NCATS)
